Data on 26 compounds can be found in PubChem BioAssay (NCATS).

The structures appear in SMILES notation. Inconclusive results are not listed. Unmarked numbers belong to inactive results. Calls of active or inactive are those of the source. The call rests on the fitted dose curve; in most records, active means well fitted curve in the direction sought with a large enough effect; inconclusive means small, poorly fitted or top-dose-only effect, or another doubt; inactive means no such curve, though single readings can be large; an effect the other way counts as inactive or inconclusive.

Assay [1] concerns the target Rap guanine nucleotide exchange factor 3 (Homo sapiens) (UniProt O95398). In words: Confirmatory qHTS for antagonist of cAMP-regulated guanine nucleotide exchange factor 3 (EPAC1) (AID 1645880). Further: nearly all actives have a fitted effect of over 55% in size. Further: potency means the concentration at half of the fitted maximal effect. The method in brief:
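Nucleotide exchange uses 100 nM EPAC1, 250 nM RAP1B-BODIPY-GDP and 50 uM GDP, with compounds in a concentration-titration series. After 5 min at room temperature, fluorescence (480 nm ex/540 nm em) is read every 5 min for 30 min. Data are normalized to control ATA and DMSO.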
Background: Quantitative high-throughput screening tests each substance at several concentrations.

Assay [2] shares this target. In words: Confirmatory qHTS for agonist of cAMP-regulated guanine nucleotide exchange factor 3 (EPAC1) (AID 1645881).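 Further: EPAC1 catalysed release of BODIPY-GDP from Rap1B seen as fluorescence loss; 100% = effect of cAMP agonist control; nearly all actives have a fitted effect of over 75% in size.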
For assay [3], the target named is Rap guanine nucleotide exchange factor 4 (Homo sapiens) (UniProt Q8WZA2). Nature of the assay: Confirmatory qHTS for agonist of cAMP-regulated guanine nucleotide exchange factor 4 (EPAC2) (AID 1645884).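 Further: nucleotide exchange releases bodipy-GDP from Rap1 and this lowers its fluorescence; on the % scale 0 is the no-effect control and ±100 the full control effect; nearly all actives have a fitted effect of over 65% in size.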
The target is the same in assay [4]. In words: Confirmatory qHTS for antagonist of cAMP-regulated guanine nucleotide exchange factor 4 (EPAC2) (AID 1645885). Further: nearly all actives have a fitted effect of over 25% in size. Further: potency means the concentration at half of the fitted maximal effect. On activity change, negative = inhibition: on the % scale 0 is the no-effect control and ±100 the full control effect.
Assay [5] addresses Rap guanine nucleotide exchange factor 3 (Homo sapiens) (UniProt O95398). In words: Counterscreen qHTS for antagonist of cAMP-regulated guanine nucleotide exchange factor 3 (EPAC1) (AID 1645888).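 Further: fluorescence loss as bound BODIPY-GDP is released from Rap1B; % of control where 0% means no effect.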 The method in brief: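 Rap1B-BODIPY-GDP 250 nM + GDP 50 uM; cpds 7-pt, final 9.74 nM–152 uM (activator mode) or from 7.32 nM upwards (inhibitor mode); RT; FI 480/540 nm at 5 and 30 min, then ± cAMP, reread.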

Rap guanine nucleotide exchange factor 3 (Homo sapiens), sequence (O95398 whole entry, looked up): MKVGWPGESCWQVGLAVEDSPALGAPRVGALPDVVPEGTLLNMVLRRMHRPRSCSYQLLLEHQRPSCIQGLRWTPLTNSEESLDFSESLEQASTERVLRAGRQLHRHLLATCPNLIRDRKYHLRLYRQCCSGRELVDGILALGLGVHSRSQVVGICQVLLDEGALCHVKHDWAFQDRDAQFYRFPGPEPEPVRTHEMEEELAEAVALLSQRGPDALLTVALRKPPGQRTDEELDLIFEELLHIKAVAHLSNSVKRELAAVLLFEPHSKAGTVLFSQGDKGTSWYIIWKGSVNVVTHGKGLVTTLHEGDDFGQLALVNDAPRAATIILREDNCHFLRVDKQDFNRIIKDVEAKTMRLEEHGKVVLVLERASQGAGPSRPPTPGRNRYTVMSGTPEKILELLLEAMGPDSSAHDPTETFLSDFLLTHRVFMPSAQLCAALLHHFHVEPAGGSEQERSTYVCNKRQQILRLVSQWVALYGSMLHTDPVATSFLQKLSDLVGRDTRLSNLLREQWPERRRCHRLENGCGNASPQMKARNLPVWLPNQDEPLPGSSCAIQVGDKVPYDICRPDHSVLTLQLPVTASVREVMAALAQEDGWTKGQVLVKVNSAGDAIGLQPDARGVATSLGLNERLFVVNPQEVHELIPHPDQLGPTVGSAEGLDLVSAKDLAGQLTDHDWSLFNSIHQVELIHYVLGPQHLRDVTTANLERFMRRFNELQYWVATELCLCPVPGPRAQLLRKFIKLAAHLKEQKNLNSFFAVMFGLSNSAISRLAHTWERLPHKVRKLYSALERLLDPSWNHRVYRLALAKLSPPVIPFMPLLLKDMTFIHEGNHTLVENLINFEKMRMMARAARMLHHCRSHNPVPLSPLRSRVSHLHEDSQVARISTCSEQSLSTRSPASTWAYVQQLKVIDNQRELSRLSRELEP
Rap guanine nucleotide exchange factor 4 (Homo sapiens), sequence (Q8WZA2 whole entry, looked up): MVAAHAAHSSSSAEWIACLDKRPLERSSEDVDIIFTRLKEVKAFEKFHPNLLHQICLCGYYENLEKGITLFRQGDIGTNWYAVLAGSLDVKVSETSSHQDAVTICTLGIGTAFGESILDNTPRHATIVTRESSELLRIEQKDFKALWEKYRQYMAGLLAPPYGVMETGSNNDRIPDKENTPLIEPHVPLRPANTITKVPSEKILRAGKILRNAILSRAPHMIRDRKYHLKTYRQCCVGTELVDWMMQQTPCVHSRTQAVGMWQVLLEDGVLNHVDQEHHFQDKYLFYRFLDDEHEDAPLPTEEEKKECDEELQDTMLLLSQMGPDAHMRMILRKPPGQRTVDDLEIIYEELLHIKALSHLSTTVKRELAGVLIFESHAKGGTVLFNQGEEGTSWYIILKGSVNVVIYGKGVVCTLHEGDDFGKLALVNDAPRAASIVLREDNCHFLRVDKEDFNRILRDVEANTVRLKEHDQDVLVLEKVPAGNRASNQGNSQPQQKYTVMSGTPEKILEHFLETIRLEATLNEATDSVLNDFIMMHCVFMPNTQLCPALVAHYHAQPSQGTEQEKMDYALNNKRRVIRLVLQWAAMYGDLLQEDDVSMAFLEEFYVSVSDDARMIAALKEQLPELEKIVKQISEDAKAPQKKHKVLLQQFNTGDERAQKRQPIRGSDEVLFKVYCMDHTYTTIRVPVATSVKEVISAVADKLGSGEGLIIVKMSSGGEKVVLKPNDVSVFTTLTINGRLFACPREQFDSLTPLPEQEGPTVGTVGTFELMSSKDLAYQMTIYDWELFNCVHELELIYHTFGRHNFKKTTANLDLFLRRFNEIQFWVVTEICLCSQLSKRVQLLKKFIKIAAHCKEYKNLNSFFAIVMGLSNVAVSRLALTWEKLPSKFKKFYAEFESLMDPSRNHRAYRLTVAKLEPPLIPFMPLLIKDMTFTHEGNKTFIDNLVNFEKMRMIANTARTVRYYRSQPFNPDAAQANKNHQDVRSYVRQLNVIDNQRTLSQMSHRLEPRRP

Consider `Cn1c(SCc2c(Cl)cccc2Cl)nnc1-c1ccc2nonc2c1`, for which the Potency entry in assay [1], in assay [2] and in assay [4] was “inactive” throughout. Besides, in assay [3], the activation was 10.1% [at 17.1 µM, percent relative to cAMP agonist control]. Further, the activity change, negative = inhibition in assay [5] is -10.9% [at 30.8 µM].
Regarding `Oc1ccc(-c2c(-c3ccsc3)sc3ccccc23)cc1`, the Potency entry in assay [1], in assay [2] and in assay [4] was “inactive” in each case. For the same compound, the activation in assay [3] was 2.53% [at 17.1 µM, percent relative to cAMP agonist control]. Also, the activity change, negative = inhibition in assay [5] was -8.26% [at 30.8 µM].
For `Cc1ccccc1NC1=C/C(=N\S(=O)(=O)c2ccc(C(=O)O)cc2)c2ccccc2C1=O`, the Potency in assay [1] was 14.1 µM (active). The Potency result in assay [2] and in assay [4] was “inactive” throughout. In assay [3], the activation was 1.42% [at 17.1 µM, percent relative to cAMP agonist control]. The activity change, negative = inhibition in assay [5] was -15% [at 30.8 µM].
For `Cc1c(Cl)cccc1NC(=O)CN(CCc1ccccc1)S(=O)(=O)c1ccccc1`, the Potency result in assay [1], in assay [2], in assay [3], in assay [4] and in assay [5] was “inactive” each time.
Take `COc1ccc(OC)c(Nc2ncc3c(n2)CCN(Cc2cc(OC)c(OC)c(OC)c2)C3)c1`: the Potency result in assay [1], in assay [2], in assay [3], in assay [4] and in assay [5] was “inactive” throughout.
Turning to `CN1\C(=C/C=C/C=C/C=[N+](C)C)C(C)(C)c2ccccc21`, the Potency in assay [1] was 39.8 µM (active). The Potency entry in assay [2] and in assay [4] was “inactive” throughout. In addition, the activation in assay [3] is 2.26% [at 17.1 µM, percent relative to cAMP agonist control]. Also, the activity change, negative = inhibition in assay [5] is 43.3% [at 30.8 µM].
For `CCOC(=O)c1[nH]c(C)c(C(=O)NC(C)(C)C)c1C`, the Potency result in assay [1], in assay [2], in assay [3], in assay [4] and in assay [5] was “inactive” each time.
Consider `O=C(c1ccco1)N(CCC(c1ccccc1)c1ccco1)Cc1ccco1` (stereo not given), for which the Potency in assay [1] is 75.7 µM (active). The Potency entry in assay [2], in assay [3], in assay [4] and in assay [5] was “inactive” throughout.
For `CCOC(=O)c1c(C)nc2sc(C(N)=O)c(N)c2c1-c1ccccc1`, the Potency result in assay [1], in assay [2] and in assay [4] was “inactive” each time. For the same compound, the activation in assay [3] was -0.736% [at 17.1 µM, percent relative to cAMP agonist control]. Moreover, the activity change, negative = inhibition in assay [5] is -13.8% [at 30.8 µM].
For the compound `CN(C)C(=O)CCc1ccc2c3c([nH]c2c1)[C@]1(C)[C@@H](C(=O)N2CCCCC2)C[C@H](CC(=O)NCCc2ccccn2)C(=O)N1CC3`, the Potency result in assay [1], in assay [2] and in assay [4] was “inactive” in each case. In assay [3], the activation was -3.15% [at 17.1 µM, percent relative to cAMP agonist control]. Moreover, the activity change, negative = inhibition in assay [5] is -16% [at 30.8 µM].
For the compound `Cc1cccc(C(=O)Nc2ccc3c(c2)ncn3C)c1`, the Potency entry in assay [1], in assay [2], in assay [3], in assay [4] and in assay [5] was “inactive” in each case.
As to `N#C/C(=C/c1ccc(O)c(O)c1)c1nc2ccccc2[nH]1`, the Potency in assay [1] is 6.01 µM (active). In addition, the Potency result in assay [2], in assay [3], in assay [4] and in assay [5] was “inactive” each time.
`Cc1ccc(S(=O)(=O)N2CCC(C(=O)Nc3ccccc3N3CCCCC3)CC2)cc1C`: the Potency result in assay [1], in assay [2], in assay [3], in assay [4] and in assay [5] was “inactive” throughout.
In the case of `CCCc1cc(=O)[nH]c(SCC(=O)Nc2sc3c(c2C#N)CCC(C)C3)n1` (stereo not given), the figures for the Potency in assay [1] and in assay [4] were 89.1 µM (active) and 0.135 µM (active), respectively. Further, in assay [2], the Potency entry was “inactive”. Also, the activation in assay [3] was 4.56% [at 17.1 µM, percent relative to cAMP agonist control]. Besides, in assay [5], the activity change, negative = inhibition is -6.17% [at 30.8 µM].
Turning to `O=C1CC(c2ccccc2)=C(c2ccccc2)C1`, the Potency entry in assay [1], in assay [2] and in assay [4] was “inactive” each time. The activation in assay [3] was -2.19% [at 17.1 µM, percent relative to cAMP agonist control]. The activity change, negative = inhibition in assay [5] is 8.98% [at 30.8 µM].
As for `CC1=CC2=NC(=O)/C(=C\c3cccn3CCOc3ccc(C)c(C)c3)C(=N)N2O1`, the Potency entry in assay [1], in assay [2], in assay [3], in assay [4] and in assay [5] was “inactive” each time.
For the compound `COCOCCn1cc(CN2CCS(=O)(=O)N(Cc3ccc(-c4ccc(C)cc4)cc3)C(CC(C)C)C2=O)nn1` (stereo not given), the Potency entry in assay [1], in assay [2] and in assay [4] was “inactive” in each case. In assay [3], the activation is 9.16% [at 17.1 µM, percent relative to cAMP agonist control]. For the same compound, the activity change, negative = inhibition in assay [5] was 15.6% [at 30.8 µM].
For `O=C1NC(=O)C2(CCC(C(=O)O)C2)N1` (stereo not given), the Potency entry in assay [1], in assay [2] and in assay [4] was “inactive” throughout. In addition, in assay [3], the activation was 11.7% [at 17.1 µM, percent relative to cAMP agonist control]. For the same compound, the activity change, negative = inhibition in assay [5] is 14.4% [at 30.8 µM].
As to `COc1cccc(Cn2c(=O)cc(C)c3c(C)nn(C)c32)c1`, the Potency result in assay [1], in assay [2], in assay [3], in assay [4] and in assay [5] was “inactive” each time.
As to `CCCN1C(=O)c2[nH]nc(-c3ccccc3)c2C1c1cccc(O)c1` (stereo not given), the Potency result in assay [1], in assay [2], in assay [3], in assay [4] and in assay [5] was “inactive” in each case.
As to `Cc1ccnc(NS(=O)(=O)c2ccc(NC(=O)Cc3c(F)cccc3Cl)cc2)n1`, the Potency result in assay [1], in assay [2], in assay [3], in assay [4] and in assay [5] was “inactive” in each case.
As for `CC(=O)Nc1ccc(C=NNc2ccc(S(=O)(=O)Nc3ccccc3C(=O)O)cc2[N+](=O)[O-])cc1`, in assay [1], the Potency was 28.2 µM (active). Also, the Potency entry in assay [2] and in assay [4] was “inactive” in each case. Moreover, the activation in assay [3] was 0.331% [at 17.1 µM, percent relative to cAMP agonist control]. In assay [5], the activity change, negative = inhibition is 0.935% [at 30.8 µM].
As for `CCn1c(C(=O)N2CCCC(C(=O)N3CCN(c4cc(C)ccc4C)CC3)C2)cc2sccc21` (stereo not given), the Potency entry in assay [1], in assay [2], in assay [3] and in assay [5] was “inactive” throughout. Also, the outcome in assay [4] was “inactive [at 12.7 µM]”.
Consider `COc1cnc(-c2ccccn2)nc1Oc1cccc(Cl)c1`, for which the Potency entry in assay [1], in assay [2], in assay [3] and in assay [5] was “inactive” in each case. For the same compound, the Potency in assay [4] was 10.7 µM (active).
Turning to `CN(CCC#N)C(=O)COC(=O)c1c2c(nc3ccccc13)/C(=C/c1ccco1)CC2`, the Potency in assay [1] was 3.55 µM (active). In addition, the Potency entry in assay [2] and in assay [4] was “inactive” each time. The activation in assay [3] is -0.614% [at 17.1 µM, percent relative to cAMP agonist control]. Moreover, the activity change, negative = inhibition in assay [5] is -6.16% [at 30.8 µM].
In the case of `COc1ccc(/C=N/NC(=O)c2cccnc2)cc1CN1CCCc2ccccc21`, the Potency entry in assay [1], in assay [2], in assay [3], in assay [4] and in assay [5] was “inactive” in each case.
